Eight compounds from ChEMBL document CHEMBL3988442, “University of Dundee, Small-Polar-MMV Screening Library” (2021) can be followed below.

Set-up in all cases: scale not given: direction of the effect not stated beside the values
For assay [1], the target named is Protein translocase subunit SecA (Escherichia coli (strain K12)) (UniProt P10408). Kind of assay: Assay to Identify E. coli SecA ATPase Inhibitors. It counts as functional. Particulars: 30 µM.
Assay [2] addresses T1, Ubiquitin-activating enzyme e1, putative (Leishmania donovani (strain BPK282A1)) (UniProt E9BSI1).
T1 sequence (whole entry): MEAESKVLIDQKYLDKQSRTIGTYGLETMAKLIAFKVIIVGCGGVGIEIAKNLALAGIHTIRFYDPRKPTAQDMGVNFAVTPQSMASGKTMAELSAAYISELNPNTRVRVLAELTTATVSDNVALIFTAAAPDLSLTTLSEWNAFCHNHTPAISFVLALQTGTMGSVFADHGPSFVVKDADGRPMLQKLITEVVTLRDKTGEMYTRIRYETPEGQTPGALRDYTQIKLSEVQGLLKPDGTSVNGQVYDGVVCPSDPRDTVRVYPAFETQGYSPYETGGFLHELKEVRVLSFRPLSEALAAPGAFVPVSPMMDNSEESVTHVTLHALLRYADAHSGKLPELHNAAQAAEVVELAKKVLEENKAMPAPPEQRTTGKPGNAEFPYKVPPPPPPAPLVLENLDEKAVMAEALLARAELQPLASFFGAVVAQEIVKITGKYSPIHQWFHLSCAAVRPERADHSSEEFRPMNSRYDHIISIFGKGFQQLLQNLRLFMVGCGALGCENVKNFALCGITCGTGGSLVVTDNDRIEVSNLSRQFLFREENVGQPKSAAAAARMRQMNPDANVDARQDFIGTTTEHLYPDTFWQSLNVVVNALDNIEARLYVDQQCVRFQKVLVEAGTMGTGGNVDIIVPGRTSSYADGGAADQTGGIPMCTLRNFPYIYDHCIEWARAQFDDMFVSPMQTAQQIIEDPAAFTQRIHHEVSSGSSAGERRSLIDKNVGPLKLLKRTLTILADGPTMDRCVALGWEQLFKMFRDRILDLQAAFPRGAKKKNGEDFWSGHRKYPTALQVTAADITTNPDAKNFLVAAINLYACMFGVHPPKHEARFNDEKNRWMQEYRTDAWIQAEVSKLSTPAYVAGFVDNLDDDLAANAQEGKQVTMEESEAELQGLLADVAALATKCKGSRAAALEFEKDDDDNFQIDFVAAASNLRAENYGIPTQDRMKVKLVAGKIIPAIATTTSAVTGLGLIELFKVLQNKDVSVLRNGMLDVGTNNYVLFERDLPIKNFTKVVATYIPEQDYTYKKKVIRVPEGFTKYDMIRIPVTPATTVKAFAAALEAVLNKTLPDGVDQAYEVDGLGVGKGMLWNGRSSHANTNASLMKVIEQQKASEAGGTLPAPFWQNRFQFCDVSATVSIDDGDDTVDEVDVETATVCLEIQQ
The assay can be described thus: Leishmania donovani Ubiquitin Activating Enzyme (LdE1). Particulars: 30 µM. It counts as functional.

The target of assay [3] is AMP-activated protein kinase, AMPK (Homo sapiens) (UniProt P54646+O43741+P54619+Q9UGJ0+Q9Y478+Q13131+Q9UGI9). The assay can be described thus: AMP-dependent Kinase enzyme assay. An in vitro enzyme assay that detects ADP turnover that is directly proportional to AMPK activity. This uses naive AMPK that is activated during the assay with MK-8722. The format is functional. Particulars: 30 µM.

The target of assay [4] is Sialic acid-binding Ig-like lectin 9 (Homo sapiens) (UniProt Q9Y336). The assay can be described thus: Hs-Siglec9 ALPHAscreen SOP 20170721. Particulars: 10 µM. For orientation: Bead proximity is the source of the signal in Alpha formats.
Chain of Sialic acid-binding Ig-like lectin 9 (Homo sapiens) (Q9Y336 whole entry): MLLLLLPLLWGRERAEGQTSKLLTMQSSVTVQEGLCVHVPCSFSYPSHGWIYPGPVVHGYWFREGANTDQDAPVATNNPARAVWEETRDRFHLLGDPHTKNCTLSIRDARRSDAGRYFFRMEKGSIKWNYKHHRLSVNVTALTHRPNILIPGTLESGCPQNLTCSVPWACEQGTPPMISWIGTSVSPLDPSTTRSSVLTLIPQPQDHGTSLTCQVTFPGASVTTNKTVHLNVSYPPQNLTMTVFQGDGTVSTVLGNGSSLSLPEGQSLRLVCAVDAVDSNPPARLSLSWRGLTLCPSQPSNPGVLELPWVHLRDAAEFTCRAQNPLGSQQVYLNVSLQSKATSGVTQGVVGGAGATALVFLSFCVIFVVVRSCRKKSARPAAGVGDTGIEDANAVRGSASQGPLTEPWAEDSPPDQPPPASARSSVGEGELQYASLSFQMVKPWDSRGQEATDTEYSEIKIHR
Another assay has as its system Trypanosoma cruzi. Kind of assay: Trypanosoma cruzi phosphomannomutase and mannose-1-phosphate guanylyltransferase assay. The format is functional. Particulars: 10 µM.
Assay [5] has as its target T2, Arginase-2, mitochondrial (Homo sapiens) (UniProt P78540).
T2 sequence (whole entry): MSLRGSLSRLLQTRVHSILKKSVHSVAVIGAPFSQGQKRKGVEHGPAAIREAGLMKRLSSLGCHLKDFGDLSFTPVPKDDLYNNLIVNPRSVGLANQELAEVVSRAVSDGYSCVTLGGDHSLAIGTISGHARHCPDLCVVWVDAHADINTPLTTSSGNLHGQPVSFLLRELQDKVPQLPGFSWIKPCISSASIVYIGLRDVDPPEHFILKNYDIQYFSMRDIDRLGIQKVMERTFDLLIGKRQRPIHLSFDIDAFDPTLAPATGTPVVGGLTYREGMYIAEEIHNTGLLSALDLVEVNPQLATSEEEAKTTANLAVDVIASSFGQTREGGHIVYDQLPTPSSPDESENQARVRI
The assay can be described thus: in vitro enzyme assay to detect the production of urea directly proportional to the activity of Arginase II. Further: in the data most compounds retested in dose-response had high values. It counts as functional. Particulars: 33.3 µM.

Assay [6] deals with T3, Proteasome subunit beta (Trypanosoma cruzi) (UniProt O96673).
T3 sequence (whole entry): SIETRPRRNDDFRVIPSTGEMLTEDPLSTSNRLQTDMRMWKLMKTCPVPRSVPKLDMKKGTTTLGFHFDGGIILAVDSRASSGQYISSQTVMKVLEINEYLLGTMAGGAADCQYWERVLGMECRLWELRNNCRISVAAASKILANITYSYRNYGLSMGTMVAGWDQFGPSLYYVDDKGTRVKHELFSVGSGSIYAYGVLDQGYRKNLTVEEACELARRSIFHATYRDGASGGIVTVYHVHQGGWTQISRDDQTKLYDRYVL
Kind of assay: Trypanosoma cruzi proteasome chymotrypsin-like activity (TcProtChymo) assay. Further: in the data most compounds retested in dose-response had high values. Particulars: 9.37 µM. The format is functional.

The species entered for another assay is Homo sapiens. The assay can be described thus: To identify inhibition of the IFN signalling (Jak-Stat) pathway via expression of an eGFP reporter gene under the control of an IFN-stimulated response element (ISRE) containing MxA promoter. It counts as functional. Particulars: 30 µM.
Assay [7] addresses T4, Tyrosyl-tRNA synthetase, putative (Trypanosoma cruzi (strain CL Brener)) (UniProt Q4DSP6).
T4 sequence (whole entry): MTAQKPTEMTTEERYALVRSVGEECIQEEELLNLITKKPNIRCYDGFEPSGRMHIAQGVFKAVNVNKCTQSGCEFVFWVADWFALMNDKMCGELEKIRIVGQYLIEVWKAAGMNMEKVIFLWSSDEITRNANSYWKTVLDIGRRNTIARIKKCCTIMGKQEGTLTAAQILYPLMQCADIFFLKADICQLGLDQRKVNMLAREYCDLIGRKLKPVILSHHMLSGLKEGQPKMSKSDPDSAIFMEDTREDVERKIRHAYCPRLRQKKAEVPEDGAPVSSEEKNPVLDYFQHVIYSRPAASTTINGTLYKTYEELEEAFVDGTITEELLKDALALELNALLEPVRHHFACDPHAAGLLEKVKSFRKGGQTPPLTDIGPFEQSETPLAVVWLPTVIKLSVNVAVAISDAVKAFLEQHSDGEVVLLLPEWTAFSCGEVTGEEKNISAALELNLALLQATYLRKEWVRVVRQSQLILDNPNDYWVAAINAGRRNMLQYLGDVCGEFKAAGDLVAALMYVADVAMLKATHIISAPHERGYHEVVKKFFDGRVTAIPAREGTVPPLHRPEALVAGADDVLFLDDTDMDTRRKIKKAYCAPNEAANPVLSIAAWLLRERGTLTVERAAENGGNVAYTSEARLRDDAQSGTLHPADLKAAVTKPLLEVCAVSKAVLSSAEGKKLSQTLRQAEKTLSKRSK
The assay can be described thus: Trypanosoma cruzi tyrosyl tRNA synthetase (TcYRS) _High Tyrosine SOP. Further: in the data most compounds retested in dose-response had high values. The format is functional. Particulars: 30 µM.

Assay [8] deals with T4, Tyrosyl-tRNA synthetase, putative (Trypanosoma cruzi (strain CL Brener)). Kind of assay: Trypanosoma cruzi tyrosyl tRNA synthetase (TcYRS) SOP. It counts as functional. Particulars: 30 µM.
Assay [9] addresses Chromo domain-containing protein 1 (Saccharomyces cerevisiae (strain ATCC 204508 / S288c) (Baker's yeast)) (UniProt P32657). Kind of assay: ScCHD-1 Enzyme Inhibition Assay. Further: in the data most compounds retested in dose-response had high values. Particulars: 30 µM. The format is functional.

Molecules are shown by their SMILES. For some of these results: Results with a measured potency or affinity are listed apart.

Chain of Protein translocase subunit SecA (Escherichia coli (strain K12)) (P10408 whole entry): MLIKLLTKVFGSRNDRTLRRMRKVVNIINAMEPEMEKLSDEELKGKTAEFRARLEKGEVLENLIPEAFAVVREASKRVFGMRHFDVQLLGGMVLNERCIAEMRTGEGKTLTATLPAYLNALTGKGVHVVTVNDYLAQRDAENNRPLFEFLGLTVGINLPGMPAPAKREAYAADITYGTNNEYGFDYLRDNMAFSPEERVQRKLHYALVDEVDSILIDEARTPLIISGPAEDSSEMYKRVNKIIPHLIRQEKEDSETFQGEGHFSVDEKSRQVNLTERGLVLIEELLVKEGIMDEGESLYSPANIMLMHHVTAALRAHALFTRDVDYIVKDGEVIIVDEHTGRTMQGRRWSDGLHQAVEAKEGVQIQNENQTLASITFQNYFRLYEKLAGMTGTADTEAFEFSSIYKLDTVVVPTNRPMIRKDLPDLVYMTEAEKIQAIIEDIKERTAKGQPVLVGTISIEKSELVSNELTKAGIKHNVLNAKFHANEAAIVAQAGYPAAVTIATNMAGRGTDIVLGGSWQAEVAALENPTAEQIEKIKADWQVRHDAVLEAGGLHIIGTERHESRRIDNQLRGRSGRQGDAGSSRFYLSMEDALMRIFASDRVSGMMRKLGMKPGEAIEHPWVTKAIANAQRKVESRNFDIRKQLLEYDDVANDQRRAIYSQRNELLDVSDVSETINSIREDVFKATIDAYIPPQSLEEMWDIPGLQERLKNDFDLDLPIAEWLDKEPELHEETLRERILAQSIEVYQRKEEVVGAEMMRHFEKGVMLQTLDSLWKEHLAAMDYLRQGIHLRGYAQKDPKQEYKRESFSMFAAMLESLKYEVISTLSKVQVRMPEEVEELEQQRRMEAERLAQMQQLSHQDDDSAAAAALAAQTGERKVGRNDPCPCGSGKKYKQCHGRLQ
Chain of Chromo domain-containing protein 1 (Saccharomyces cerevisiae (strain ATCC 204508 / S288c) (Baker's yeast)) (P32657 whole entry, the tested form may be a part): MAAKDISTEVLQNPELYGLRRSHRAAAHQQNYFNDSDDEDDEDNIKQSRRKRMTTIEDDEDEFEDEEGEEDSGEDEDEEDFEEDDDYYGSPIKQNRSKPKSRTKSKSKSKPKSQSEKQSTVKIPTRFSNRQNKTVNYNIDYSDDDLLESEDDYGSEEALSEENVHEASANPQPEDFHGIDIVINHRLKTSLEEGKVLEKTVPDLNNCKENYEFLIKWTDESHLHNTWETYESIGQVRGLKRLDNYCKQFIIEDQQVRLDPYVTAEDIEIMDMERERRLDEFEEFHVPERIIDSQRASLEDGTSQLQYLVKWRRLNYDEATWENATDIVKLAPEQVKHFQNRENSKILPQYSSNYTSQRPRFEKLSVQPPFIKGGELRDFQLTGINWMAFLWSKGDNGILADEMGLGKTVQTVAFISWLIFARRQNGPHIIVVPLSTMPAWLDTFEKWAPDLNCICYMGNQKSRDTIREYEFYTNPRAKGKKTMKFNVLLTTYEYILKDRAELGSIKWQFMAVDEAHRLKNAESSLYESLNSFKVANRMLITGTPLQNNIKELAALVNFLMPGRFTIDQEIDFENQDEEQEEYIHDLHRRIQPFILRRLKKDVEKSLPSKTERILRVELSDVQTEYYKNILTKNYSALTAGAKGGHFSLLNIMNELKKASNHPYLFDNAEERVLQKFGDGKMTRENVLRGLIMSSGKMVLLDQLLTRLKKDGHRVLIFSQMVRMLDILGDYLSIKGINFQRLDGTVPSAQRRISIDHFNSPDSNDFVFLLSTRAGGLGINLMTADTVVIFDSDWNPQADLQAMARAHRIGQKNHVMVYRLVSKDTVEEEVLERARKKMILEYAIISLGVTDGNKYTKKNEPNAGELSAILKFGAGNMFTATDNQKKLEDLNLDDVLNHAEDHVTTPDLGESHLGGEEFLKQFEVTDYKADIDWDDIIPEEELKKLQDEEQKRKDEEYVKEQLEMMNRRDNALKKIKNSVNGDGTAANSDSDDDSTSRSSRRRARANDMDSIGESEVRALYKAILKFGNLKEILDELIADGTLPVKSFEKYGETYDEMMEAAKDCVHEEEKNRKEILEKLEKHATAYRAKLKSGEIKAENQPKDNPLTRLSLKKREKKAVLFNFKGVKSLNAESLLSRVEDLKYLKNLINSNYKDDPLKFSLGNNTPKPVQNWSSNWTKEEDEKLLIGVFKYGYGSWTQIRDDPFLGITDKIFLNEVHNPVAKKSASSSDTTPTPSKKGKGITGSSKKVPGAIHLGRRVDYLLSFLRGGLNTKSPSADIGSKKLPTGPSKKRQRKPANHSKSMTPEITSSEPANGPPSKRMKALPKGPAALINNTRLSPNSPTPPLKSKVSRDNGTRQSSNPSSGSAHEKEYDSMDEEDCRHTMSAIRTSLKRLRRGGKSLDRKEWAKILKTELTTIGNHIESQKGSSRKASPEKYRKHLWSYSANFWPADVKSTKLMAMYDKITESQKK

Take `Cc1nn(C)cc1CN1CCC(C2Nc3ccccc3S(=O)(=O)N2)CC1` (stereo not drawn): the Percent Effect in [1] is -3.36%; in [2] it was 6.76%; in assay [3], 11.9%; in assay [4], 2.59%; in the assay on Trypanosoma cruzi, -1.78%; in assay [5], 0.232%. Moreover, the Percent Effect was 7.49% in assay [6]; -1.1% in the assay listed under Homo sapiens; 6.45% in assay [7]; 14.3% in [8]; -9.41% in assay [9].

In the case of `COc1cccc2cc(CNCc3ccnc(N4CCOCC4)c3)oc12`, the Percent Effect is -5.63% in [1]; 0% in assay [2]; -16.9% in [3]; 3.48% in assay [4]; -6.7% in the assay on Trypanosoma cruzi; -6.41% in assay [5]. Besides, the Percent Effect in [6] is 10.6%; in the assay filed under Homo sapiens it was 26.6%; in assay [7], 1.48%; in assay [8] it was -11.1%; in assay [9], 3.15%.

On to `COCC1CC2(CCN(C(=O)c3cc(C)oc3C)CC2)CN1C(C)C` (stereo not drawn), for which the Percent Effect is -2.57% in [1]; 0% in assay [2]; -9.18% in [3]; -4.84% in assay [4]; 2.15% with Trypanosoma cruzi; -1.25% in assay [5]. The Percent Effect was 9.21% in [6]; 1.95% in the assay listed under Homo sapiens; 8.91% in assay [7]; 15.8% in assay [8]; -7% in assay [9].

In the case of `CN(C)c1ccc(CNc2cncc(-n3cccn3)n2)cc1`, the Percent Effect is -3.75% in [1]; 5.2% in assay [2]; 0.00463% in assay [3]; 7.28% in assay [4]; 3.75% with Trypanosoma cruzi; -6.05% in [5]. For the same compound, the Percent Effect is 6.25% in [6]; 9.83% in the assay filed under Homo sapiens; 2.91% in assay [7]; 12.2% in assay [8]; 72% in assay [9].

Regarding `O=C(NC1CCCN(c2ncccn2)C1)c1ccoc1` (stereo not drawn), the Percent Effect was -3.61% in assay [1]; 23.7% in assay [2]; -4.63% in [3]; -9.78% in [4]; -0.487% in the assay on Trypanosoma cruzi; 2.37% in assay [5]. The Percent Effect in assay [6] is 8.34%; in the assay filed under Homo sapiens, 8.15%; in [7], 3.19%; in assay [8], 15.6%; in [9] it was -9.61%.

Regarding `COc1ccc(CNC(=O)CNc2cc3c(cc2Cl)OCCCO3)cc1`, the Percent Effect in assay [1] was -3.73%; in assay [2], -2.7%; in [3], 2.47%; in [4] it was -4.48%; in the assay on Trypanosoma cruzi, -2.25%; in [5] it was 0.744%. The Percent Effect is 3.35% in assay [6]; 11.5% in the assay listed under Homo sapiens; 1.07% in assay [7]; 1.24% in assay [8]; -1.22% in assay [9].

As for `CCN1CCN(C(=O)c2nc(C)n(-c3ccccc3Cl)n2)CC1`, the Percent Effect in assay [1] is -9.34%; in assay [2], 7.89%; in [3] it was -2.25%; in assay [4], 14.9%; in the assay on Trypanosoma cruzi, 5.7%; in assay [5] it was 2.16%. Further, the Percent Effect in assay [6] was 3.81%; in the assay listed under Homo sapiens, -16.5%; in assay [7] it was 4.43%; in assay [8], 23.5%; in assay [9] it was -7.33%.

On to `Cc1ccc(N2CCCC(NCc3ccncc3)C2)nn1` (stereo not drawn), for which the Percent Effect was -2.1% in [1]; 11.4% in assay [2]; -4.43% in assay [3]; -7.21% in assay [4]; 0.718% with Trypanosoma cruzi; -3.23% in assay [5]. In addition, the Percent Effect in assay [6] was 26.8%; in the assay listed under Homo sapiens, -2.46%; in assay [7], 0%; in assay [8] it was 2.53%; in assay [9], -31.9%.
